DT40 TDP1 no CPT – qHTS for Inhibitors of human tyrosyl-DNA phosphodiesterase 1 (TDP1): qHTS in cells in absence of CPT; 15% of 420,000 active; Potency, µM (series often up to 46.2 µM), without a hit: top-dose activity change, negative = growth inhibition, hits mostly inhibitors; DT40 Tdp1-/- hTDP1 cells, no CPT, ATP luminescence, 48 h; AID 686978, 2013; further: on the % scale 0 is the no-effect control and ±100 the full control effect; nearly all actives have a fitted effect of over 55% in size
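Chicken DT40 Tdp1-/- cells complemented with human TDP1, screened without camptothecin (DMSO vehicle only), 400 cells/well. Compounds pin-transferred, cells incubated at 37 °C for at least 48 hr. Growth read as ATP-dependent luminescence (CellTiter-Glo, 30 min at RT).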
ATXN2 expr inh – inhibitors of ATXN2 expression. 0.72% of 360,000 active. Potency, µM (top dose mostly 57 µM), without a hit: at the top dose activity change, negative = inhibition, hits mostly inhibitors. HEK-293 ATXN2-luciferase reporter, luminescence, 24 h; further: on the % scale 0 is the no-effect control and ±100 the full control effect; nearly all actives have a fitted effect of over 55% in size
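ATXN2-luciferase reporter cells (luciferase flanked by upstream and downstream ATXN2 gene portions) were treated 24 h at 37 °C with compounds at up to 57 uM. SteadyGlo luminescence gave expression; GF-AFC fluorescence gave viability.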
S2 tox – reduces viability in counter-screen for ATXN expression inhibitors. Potency, µM (highest dose often 56.7 µM), actives largely listed as cytotoxic. 0.49% of 400,000 active. S2 cells (HEK-293 line with an ATXN2-luciferase reporter) viability, CellTiter-Fluor protease fluorescence, 24 h; further: nearly all actives have a fitted effect of over 40% in size
HepG2 tox – kills HepG2 cells in TGF-b inhibitor counter-screen | HepG2 CAGA-GFP viability, ATP luminescence, 18 h | Potency, µM (doses to about 46.1 µM), for the others: top-dose activity change, negative = cytotoxicity, hits mostly cytotoxic | 0.76% of 410,000 active | AID 588856
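HepG2 CAGA-GFP cells (1000/well, DMEM with 1% FBS) received compound, then TGF-beta at 500 pg/mL final, and were incubated 18 hours at 37 degrees C. Viability was read by CellTiter-Glo luminescence. Media-only wells were set as complete cell-killing and DMSO as no toxicity.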
TDP1 cell CPT – growth inhibition of DT40 Tdp1-/-;hTDP1 cells with camptothecin (screen for TDP1 inhibitors) | chicken DT40 Tdp1-/-;hTDP1 cells + 20 nM CPT, ATP luminescence, 48 h | Potency, µM (doses to about 46.2 µM), inactives show at the top dose activity change, negative = growth inhibition, most hits filed as inhibitors | 12% of 420,000 active | AID 686979; further: on the % scale 0 is the no-effect control and ±100 the full control effect; nearly all actives have a fitted effect of over 55% in size
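Chicken DT40 Tdp1-/- cells stably complemented with human TDP1 were seeded at 400 cells/well in medium containing 20 nM camptothecin, exposed to pin-transferred compounds, and grown at 37 °C for at least 48 hr. Viability was read as ATP luminescence.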
TGFb SMAD3 inh – inhibitors of TGF-b signaling | HepG2 CAGA-GFP TGF-b/SMAD3 reporter, GFP fluorescence, 18 h; TGF-beta stimulated, 500 pg/mL final | Potency, µM (doses to about 46.1 µM), for the others: top-dose activity, negative = inhibition, hits mostly inhibitors | 1.2% of 410,000 active | AID 588855; further: on the % scale 0 is the no-effect control and ±100 the full control effect; nearly all actives have a fitted effect of over 65% in size
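HEPG2 CAGA-GFP, 1000 cells/well; 2 h settle, 37 C; cpd via pin tool; TGF-b 500 pg/mL final; 18 h, 37 C; GFP imaging ex488/em500-530; %Activity normalised to -TGF-b and +DMSO controls; CRC fit, curve class.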
* marks the source's active call; other numbers are inactive results; i = inactive; ? = inconclusive; / = no result given; ! = a repeat was not active; [ ] = remark or other dose. A selection: hits, their analogues and other compounds. The true share with any hit is near 17%. The call rests on the fitted dose curve; in most records, active means well fitted curve in the direction sought with a large enough effect; inconclusive means small, poorly fitted or top-dose-only effect, or another doubt; inactive means no such curve, though single readings can be large; an effect the other way counts as inactive or inconclusive. Potency means the concentration at half of the fitted maximal effect.

SMILES	DT40 TDP1 no CPT	ATXN2 expr inh	S2 tox	HepG2 tox	TDP1 cell CPT	TGFb SMAD3 inh
COc1ccc(S(=O)(=O)N2CCCCC2)cc1C(=O)N1CCCC1	-5%	-12%	?	1%	7%	-12%
CC(C)(C)c1ccc(-n2ncc3c2CCCC3NC(=O)CN2CCOC2=O)cc1 (centres undefined)	16µM*	?	i	-6%	18µM*	-8%
c1ccc2c(C(c3nnnn3-c3ccc4c(c3)OCCO4)N3CCOCC3)ccnc2c1 (centres undefined)	-2%	14%	i	/	3%	/
O=C(CSc1ccccn1)Nc1nncs1	-12%	11%	i	-25%	0%	-9%
C#CCOc1ccccc1CNC1CCN(Cc2ccccc2)CC1	21µM*	/	i	-6%	?	-2%
CCOC(=O)/C(=C/c1c(C)n(C)c2ccc([N+](=O)[O-])cc12)C(C)=O	9.2µM*	-29%	?	-53%	?	16µM*
Cc1ccc(CCNC(=O)c2ccc3c(c2)N(Cc2cccc(C)c2)C(=O)c2ccccc2S3(=O)=O)cc1	-25%	4%	i	0%	-5%	2%
CCn1c(=O)c(C(=O)CN2CCCc3ccccc32)c(N)n(Cc2ccccc2)c1=O	?	-2%	i	-18%	?	11µM*!
Cc1cc(C)n2c(Nc3cccc(C(F)(F)F)c3)c(-c3ccsc3)nc2n1	16µM*	/	/	-46%	16µM*	?
NS(=O)(=O)c1ccc(CCNCc2cc(Br)ccc2OCc2ccccc2F)cc1	4.1µM*	-17%[11.3 µM]	i	-85%	5.8µM*	?
COc1ccc(CCNC(=O)c2ccc(CS(=O)(=O)c3ccc(C)cc3)o2)cc1OC	15µM*!	-32%	i	-15%	?	?
O=C(NCc1ccccc1)c1cc(C2CCCN(C(=O)C3CC3)C2)on1 (centres undefined)	-10%	21%	i	-5%	0%	-10%
CC1(C(=O)NS(=O)(=O)C2CC2)CCCN(C(=O)c2ccco2)C1 (centres undefined)	12µM*	6%	i	-1%	?	-9%
COc1ccc(CCNC(=O)c2ccc(CS(=O)(=O)Cc3ccc(C)cc3)o2)cc1OC	23µM*	/	i	-52%	?	-3%
CCc1ccccc1NS(=O)(=O)c1ccc2c(c1)CCCN2C(=O)C1CCC1	21µM*	-29%	i	-11%	?	?
CCn1c(=O)n(CC)c2cc(N3CCCC3)c(NC(=O)c3cccc(C)c3)cc21	16µM*	?	?	-10%	21µM*	6%
COc1cc(CN2CCC(CO)(Cc3cccc(C(F)(F)F)c3)CC2)ccc1F	23µM*	/	i	-137%	21µM*	?
CCOc1ccccc1OCCCC(=O)NNC(=O)c1cc(C)oc1C	-2%	0%	?	-33%	-8%	-1%
CC1(C(=O)NS(=O)(=O)c2cccc(F)c2)CCN1C(=O)CC1CCCC1 (centres undefined)	5%	14%	i	4%	-4%	-5%
Cc1ccc(NC(=O)COc2coc(CN3c4ccccc4CC3C)cc2=O)c(C)c1 (centres undefined)	13µM*	-8%	i	-20%	?	-5%
C1CCCCCC(=NNc2nn[nH]n2)CCCCC1	-3%	-10%	i	23%	7%	30%
Cc1cccc(NC(=O)C2CCN(S(=O)(=O)c3ccc4[nH]c5c(c4c3)CCCCC5)CC2)c1	?	/	/	-7%	21µM*	?

High-throughput results (PubChem BioAssay)
